CF NFkB inh: inhibitors of PAF-induced NF-kB signaling, primary screen, cell-based, GFP fluorescence, uHTS; hit rate 0.86% among 360,000; inhibition, % at 5 µM; KKLEB NF-kB-GFP reporter, GFP fluorescence overnight;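 active = at least 50% inhibition at 5 µM, scaled per plate between neutral and stimulator controls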;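 also: PAF is a Pseudomonas aeruginosa culture filtrate used as stimulus; plate controls were PAF-stimulated DMSO wells for no effect and unstimulated DMSO wells for full effect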
ABHD5 PLIN5 PPI: ABHD5-PLIN5 interaction inhibitors, primary screen, cell lysate, split luciferase complementation, luminescence. Perilipin-5 (Homo sapiens) + 1-acylglycerol-3-phosphate O-acyltransferase ABHD5 (Homo …. Split G. princeps luciferase complementation, 4 h. inhibition, % at 4 µM. hit rate 0.78% among 360,000;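 active = inhibition above the mean inhibition across every tested compound plus 3 SD, cut at about 22% in these data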;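 also: 0% = DMSO only wells and the 100% control is not disclosed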
Target sequence (Q00G26 whole entry, looked up): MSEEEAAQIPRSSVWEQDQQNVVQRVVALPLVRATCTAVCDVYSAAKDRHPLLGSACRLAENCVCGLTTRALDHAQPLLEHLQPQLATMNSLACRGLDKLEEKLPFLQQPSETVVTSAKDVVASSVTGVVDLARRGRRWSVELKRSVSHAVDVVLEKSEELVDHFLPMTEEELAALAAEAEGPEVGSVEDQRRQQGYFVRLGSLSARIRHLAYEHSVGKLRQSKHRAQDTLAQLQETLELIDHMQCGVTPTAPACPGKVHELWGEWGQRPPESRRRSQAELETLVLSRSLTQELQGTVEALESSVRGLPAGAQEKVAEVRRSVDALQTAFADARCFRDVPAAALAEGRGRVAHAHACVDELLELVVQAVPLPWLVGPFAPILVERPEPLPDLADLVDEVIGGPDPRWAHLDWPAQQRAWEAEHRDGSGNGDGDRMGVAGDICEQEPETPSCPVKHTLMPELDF
Target sequence (Q8WTS1 whole entry, looked up): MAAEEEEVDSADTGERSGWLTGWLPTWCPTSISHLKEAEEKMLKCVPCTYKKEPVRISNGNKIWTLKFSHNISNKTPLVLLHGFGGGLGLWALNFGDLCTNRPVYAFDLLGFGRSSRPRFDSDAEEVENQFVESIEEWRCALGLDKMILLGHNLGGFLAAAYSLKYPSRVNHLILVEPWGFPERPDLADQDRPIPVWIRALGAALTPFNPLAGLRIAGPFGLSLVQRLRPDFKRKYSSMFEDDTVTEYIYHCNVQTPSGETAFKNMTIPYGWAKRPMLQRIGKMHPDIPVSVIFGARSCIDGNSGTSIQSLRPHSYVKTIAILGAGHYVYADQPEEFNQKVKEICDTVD
MITF TRPM1 inh: inhibitors of MITF-dependent TRPM1 promoter reporter, primary screen, cell-based, SK-MEL-5, single point, luciferase | hit rate 0.83% among 330,000 | inhibition, % at 12.5 µM | SK-MEL-5 TRPM1 promoter luciferase, 24 h;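 active = mean inhibition across replicates of 60% or more, whatever share of single replicates reaches that level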
KKLEB tox: cytotoxicity in KKLEB CF airway cells, primary screen, cytotoxicity control for CF NF-kB inhibitor project, cell-based, uHTS, fluorescence assay plates | AID 602141, 2011 | hit rate 0.36% among 360,000 | KKLEB CF airway cells viability, ATPlite luminescence, overnight; stronger effect = lower value; cells stimulated with P. aeruginosa culture filtrate | activity change (cytotoxicity), % at 5 µM;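 active = corrected activity change at or below -50% at 5 µM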
HIF-2a block: HIF-2a reporter inhibitors, primary screen, luminescence, 786-0 RCC cells; 786-0 RCC cells HIF-2a reporter, luciferase luminescence, overnight; inhibition, % at 18.8 µM; hit rate 0.72% among 360,000;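 active = inhibition of the luminescence signal of 40% or more relative to plate controls, in a single-dose primary screen at 18.75 µM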
Peg3 promoter: Peg3 promoter-driven luciferase inhibitors, primary screen, cell-based, HeLa, luciferase luminescence | hit rate 1.7% among 360,000 | inhibition, % at 20 µM | HeLa PEG-Prom luciferase reporter, overnight;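 active = inhibition of at least 50% at 20 µM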
ABHD5 PLIN5 conf: ABHD5-PLIN5 interaction inhibitors, confirmation, biochemical, luminescence | shares compounds with ABHD5 PLIN5 PPI | inhibition, % at 4 µM | hit rate 67% among 2,200; in the data active = inhibition above about 23%;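 also: 0% = DMSO vehicle wells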
HNF4 counter: HNF4 dimerization inhibitors, counter-screen for ABHD5-PLIN5 interaction inhibitor project, biochemical, split-luciferase complementation, luminescence; shares compounds with ABHD5 PLIN5 PPI; inhibition, % at 4 µM; hit rate 77% among 2,200;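 active = mean inhibition across replicate wells exceeding the computed hit threshold, cut at about 13% in these data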;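 also: light from luciferase halves that rejoin when HNF4 fusion proteins dimerize; 0% = DMSO only wells and the 100% control is not given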
* = called active by the depositor. Rows were chosen to be rich in hits. Some 3% of all compounds tested hit in one or more screens of this group.

Screening O=C1Nc2ccccc2/C1=C\C(=O)c1ccccc1 returned CF NFkB inh 17, ABHD5 PLIN5 PPI 50*, MITF TRPM1 inh 10, KKLEB tox -14, HIF-2a block 12, Peg3 promoter 65*, ABHD5 PLIN5 conf 82* and HNF4 counter 96*.
Screening Cc1ccc(-c2csc(NC(=O)Cc3ccc(F)cc3)n2)o1 returned CF NFkB inh -6, ABHD5 PLIN5 PPI 30*, MITF TRPM1 inh -12, KKLEB tox 4, HIF-2a block -32, Peg3 promoter -24, ABHD5 PLIN5 conf 60* and HNF4 counter 94*.
Screening COc1ccc(/C=C\C(=O)CC(O)(c2ccccc2)C(F)(F)F)cc1 (stereo not given) returned CF NFkB inh 23, ABHD5 PLIN5 PPI 53*, MITF TRPM1 inh 7, KKLEB tox -5, HIF-2a block 23, Peg3 promoter 45, ABHD5 PLIN5 conf 79* and HNF4 counter 55*.
Screening Cc1nnc(SC(C)C(=O)Nc2ncc(Cl)cc2Cl)n1Cc1ccccc1 (stereo not given) returned CF NFkB inh -5, ABHD5 PLIN5 PPI 57*, MITF TRPM1 inh 1, KKLEB tox 1, HIF-2a block 11, Peg3 promoter 4, ABHD5 PLIN5 conf 3 and HNF4 counter 0.
COc1cc(CNc2ncnc3c2[nH]c2ccc(C)cc23)cc(OC)c1 was read as CF NFkB inh 29, ABHD5 PLIN5 PPI 6, MITF TRPM1 inh 17, KKLEB tox -13, HIF-2a block 23 and Peg3 promoter 24.
Cc1ccc(C2C3=C(CCCC3=O)N=C3c4ccccc4C(=O)C32)cc1 (stereo not given) was read as CF NFkB inh -7, ABHD5 PLIN5 PPI 33*, MITF TRPM1 inh -3, KKLEB tox -6, HIF-2a block 25, Peg3 promoter 38, ABHD5 PLIN5 conf 51* and HNF4 counter 55*.
Screening Cc1ccc(C(C[N+](=O)[O-])c2c(N)n(C)c(=O)n(C)c2=O)cc1 (stereo not given) returned CF NFkB inh 21, ABHD5 PLIN5 PPI 32*, MITF TRPM1 inh 12, KKLEB tox -10, HIF-2a block 10, Peg3 promoter 17, ABHD5 PLIN5 conf 36* and HNF4 counter 44*.
`COc1ccccc1NC(=O)COC(=O)/C=C/c1ccc(OC)c(OC)c1` gave CF NFkB inh 17, ABHD5 PLIN5 PPI -7, MITF TRPM1 inh 1, KKLEB tox -9, HIF-2a block 19 and Peg3 promoter 7.
For CN(C)CCCN1C(=O)c2cccc3cccc(c23)C1=O the results were CF NFkB inh -72, ABHD5 PLIN5 PPI 2, MITF TRPM1 inh 9, KKLEB tox 13, HIF-2a block 24 and Peg3 promoter 27.
Screening O=[N+]([O-])c1ccc(N2CCN(S(=O)(=O)c3ccccc3)CC2)cc1NCCN1CCOCC1 returned CF NFkB inh 10, ABHD5 PLIN5 PPI 23*, MITF TRPM1 inh -5, KKLEB tox -9, HIF-2a block 14, Peg3 promoter 20, ABHD5 PLIN5 conf 2 and HNF4 counter 9.
`CC1(C)CC(=O)C(C2C3=C(CC(C)(C)CC3=O)Oc3ccccc32)C(=O)C1` (stereo not given) gave CF NFkB inh 9, ABHD5 PLIN5 PPI 2, MITF TRPM1 inh 1, KKLEB tox 1, HIF-2a block 22 and Peg3 promoter 14.
`Cc1cccn2c(=O)nc(SCC(=O)Nc3cccc4ccccc34)nc12` gave CF NFkB inh -46, ABHD5 PLIN5 PPI 104*, MITF TRPM1 inh 11, KKLEB tox 7, HIF-2a block -13, Peg3 promoter -4, ABHD5 PLIN5 conf 1 and HNF4 counter 0.
For CCCCN(C)C(=S)Nc1ccc2nc3n(c(=O)c2c1)CCCCC3 the results were CF NFkB inh 22, ABHD5 PLIN5 PPI 0, MITF TRPM1 inh 15, KKLEB tox -3, HIF-2a block -3 and Peg3 promoter -6.
Screening CCc1ccc(NC(=O)c2ccc3c(c2)C(=O)N(CCOC)C3Nc2ccc(CC)cc2)cc1 (stereo not given) returned CF NFkB inh -2, ABHD5 PLIN5 PPI -11, KKLEB tox -1, HIF-2a block -105 and Peg3 promoter -40.
For CC1CCCN(CCCNC(=O)C2CC(=O)N(CCc3ccccc3)C2)C1 (stereo not given) the results were CF NFkB inh 6, ABHD5 PLIN5 PPI -1, MITF TRPM1 inh 1, KKLEB tox -2, HIF-2a block 12 and Peg3 promoter -10.
`COC(=O)C1=C(C)NC(C)=C(C(=O)OC)C1c1ccc2ccccc2n1` gave CF NFkB inh 5, ABHD5 PLIN5 PPI -3, MITF TRPM1 inh 4, KKLEB tox 6, HIF-2a block 1 and Peg3 promoter -1.
Screening COc1cc(NC(=O)C/C(C)=N/NC(=O)C(=O)NC2CCCCC2)c(OC)cc1Cl returned CF NFkB inh -4, ABHD5 PLIN5 PPI 24*, MITF TRPM1 inh 17, KKLEB tox 1, HIF-2a block 14, Peg3 promoter 13, ABHD5 PLIN5 conf 6 and HNF4 counter 5.
`CCCN(CCC)C(=O)c1cn(C)c2ccc(S(=O)(=O)N3CCCC3)cc2c1=O` gave CF NFkB inh -2, ABHD5 PLIN5 PPI 3, MITF TRPM1 inh 8, KKLEB tox 11, HIF-2a block -5 and Peg3 promoter 12.
Screening CNC(=O)c1nnsc1S(=O)c1ccc(Cl)cc1 (stereo not given) returned CF NFkB inh 91*, ABHD5 PLIN5 PPI 67*, MITF TRPM1 inh inconclusive, KKLEB tox -6, HIF-2a block -18, Peg3 promoter 103*, ABHD5 PLIN5 conf 85* and HNF4 counter 104*.
For COc1cccc(-c2cc(NC=O)c3ncc(-c4cccc(C(=O)NCCN(C)C)c4)n3c2)c1 the results were CF NFkB inh 6, ABHD5 PLIN5 PPI 10, KKLEB tox -12, HIF-2a block -11 and Peg3 promoter -9.
Screening CN(C)c1ccc(-c2[nH][nH]c(=O)c2NC(=O)c2ccc3ccccc3n2)cc1 returned CF NFkB inh 29, ABHD5 PLIN5 PPI 54*, KKLEB tox -3, HIF-2a block -25, Peg3 promoter -3, ABHD5 PLIN5 conf -52 and HNF4 counter 48*.
